From PubChem BioAssay (EPA / NIEHS)
Results filed as inconclusive are left out. Activity calls are given as the source filed them. The calls were made as follows, unless noted: active = hit-call score of the fitted dose curve at least 0.9, where 1 is the maximum; inconclusive = response in the unintended direction; inactive = score below 0.9.

How the values were obtained:
[1] = Tanguay_ZF_120hpf_OTIC_legacy: (Legacy) Oregon State University Tanguay Lab 120 Hour Post-fertilization zebrafish Assay for Otic Vesicle Malformation (AID 2283639)
Outline: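 Otic vesicle malformation is read as a yes/no morphology call at 120 hpf. Exposure is static at 28C with 0.64% (vol/vol) DMSO; embryos that die are excluded from non-mortality endpoints.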

[2] = Tanguay_ZF_120hpf_PE_legacy: (Legacy) Oregon State University Tanguay Lab 120 Hour Post-fertilization zebrafish Assay for Pericardial Edema (AID 2283640);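 as to AC50: potency for increased incidence of pericardial edema versus DMSO baseline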
Outline: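 Tropical 5D wild-type zebrafish embryos were exposed statically to 120 hpf at 28C, sealed and foil-covered, in 0.64% DMSO final. Pericardial edema was scored present/absent by brightfield microscopy; dead embryos were not scored.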

[3] = Tanguay_ZF_120hpf_BRAI_legacy: (Legacy) Oregon State University Tanguay Lab 120 Hour Post-fertilization zebrafish Assay for Brain Malformation (AID 2283641)
Outline: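 Tropical 5D wild-type zebrafish embryos were exposed statically in sealed, foil-covered plates at 28C until 120 hpf, with 0.64% (vol/vol) final DMSO. Brain malformation was scored present/absent by brightfield microscopy, relative to DMSO baseline.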

[4] = Tanguay_ZF_120hpf_SOMI_legacy: (Legacy) Oregon State University Tanguay Lab 120 Hour Post-fertilization zebrafish Assay for Somite Malformation (AID 2283647)
Outline: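 Tropical 5D wild-type zebrafish embryos, dechorionated with pronase at 4 hpf, were placed singly at 6 hpf and statically exposed until 120 hpf at 28C in 0.64% DMSO. Somite malformation was scored present/absent by brightfield microscopy versus DMSO.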

[5] = Tanguay_ZF_120hpf_CFIN_legacy: (Legacy) Oregon State University Tanguay Lab 120 Hour Post-fertilization zebrafish Assay for Caudal Fin Malformation (AID 2283649)
Outline: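 Tropical 5D wild-type embryos, dechorionated with pronase at 4 hpf, were placed singly in wells at 6 hpf and statically exposed to compound at 28C until 120 hpf (0.64% DMSO). Caudal fin malformation was scored present/absent by brightfield microscopy.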

[6] = Tanguay_ZF_120hpf_PIG_legacy: (Legacy) Oregon State University Tanguay Lab 120 Hour Post-fertilization zebrafish Assay for Pigmentation Malformation (AID 2283650)
Outline: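 Tropical 5D wild-type zebrafish embryos, dechorionated with pronase at 4 hpf, were exposed singly from 6 hpf to 120 hpf statically at 28C in sealed, dark plates with 0.64% DMSO; pigmentation scored present/absent by brightfield microscopy, fitted against DMSO.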

[7] = Tanguay_ZF_120hpf_CIRC_legacy: (Legacy) Oregon State University Tanguay Lab 120 Hour Post-fertilization zebrafish Assay for Circulatory Malformation (AID 2283651)
Outline: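 Using wild-type Tropical 5D zebrafish, we exposed dechorionated embryos from 6 to 120 hpf in embryo medium with 0.64% DMSO. Circulatory defects were scored as present or absent; 5uM trimethyltin chloride served as positive control.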

[8] = Tanguay_ZF_120hpf_TRUN_legacy: (Legacy) Oregon State University Tanguay Lab 120 Hour Post-fertilization zebrafish Assay for Truncated Body (AID 2283655)
Outline: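 Tropical 5D wild-type embryos, dechorionated with pronase at 4 hpf, were placed singly in wells at 6 hpf and statically exposed at 28C until 120 hpf, final DMSO 0.64%. Truncated body was scored present/absent by brightfield microscopy.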

[9] = Tanguay_ZF_120hpf_NC_legacy: (Legacy) Oregon State University Tanguay Lab 120 Hour Post-fertilization zebrafish Assay for Notochord and Tail Malformation (AID 2283656)
Outline: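 Dechorionated 5D zebrafish, 1/well from 6 hpf; static exposure to 120 hpf, 28C, sealed, dark; final DMSO 0.64% v/v. NC scored binary (present/absent); dead embryos not scored. Fit vs DMSO baseline, gain direction.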

[10] = tested on: Thyroperoxidase (TPO), gene 54314; assay: CCTE_Simmons_AUR_rTPO: CCTE's Amplex UltraRed Assay for Thyroperoxidase (TPO) Inhibition, Simmons Lab (AID 2283662);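 as to AC50: potency for loss of signal meaning inhibition of peroxidase activity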
Outline: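 Endpoint is decreased Amplex UltraRed fluorescence after a 30-min, 37C reaction of rat thyroid microsomes with 300 uM H2O2. Eight test concentrations (5 nM–87.5 uM final) in 0.5% DMSO, three biological replicates each.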

[11] = CCTE_Simmons_CellTiterGLO_HEK293T: Viability Assessment in CCTE's Assays for Thyroperoxidase (TPO) Inhibition, Simmons Lab (AID 2283665);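 as to AC50: cells exposed to compound for 24 h before readout; actives reduce ATP signal below DMSO vehicle meaning cytotoxicity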
Outline: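 Cytotoxicity counter-screen: human HEK293T cells in low-serum (1% FBS) medium receive test chemical, 5 nM to 87.5 uM final, for 24 h; ATP is quantified by luciferase luminescence.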

[12] = Tanguay_ZF_120hpf_TR_legacy: (Legacy) Oregon State University Tanguay Lab 120 Hour Post-fertilization zebrafish Assay for Touch Response (AID 2283667)
Outline: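 Tropical 5D wild-type zebrafish embryos were exposed statically in sealed, foil-covered plates at 28C until 120 hpf, with 0.64% (vol/vol) final DMSO. Touch response was scored as present or absent; embryos that died were not scored.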

[13] = Tanguay_ZF_120hpf_JAW_legacy: (Legacy) Oregon State University Tanguay Lab 120 Hour Post-fertilization zebrafish Assay for Jaw Malformation (AID 2283638);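 as to AC50: active means more embryos with jaw malformation than DMSO controls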
Outline: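 Tropical 5D wild-type embryos, dechorionated with pronase at 4 hpf, were placed singly per well at 6 hpf and statically exposed at 28C until 120 hpf (0.64% DMSO final). Jaw malformation scored as present/absent by brightfield microscopy at 120 hpf, analyzed relative to DMSO.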

[14] = Tanguay_ZF_120hpf_PFIN_legacy: (Legacy) Oregon State University Tanguay Lab 120 Hour Post-fertilization zebrafish Assay for Pectoral Fin Malformation (AID 2283648);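 also: each larva judged yes or no for fin defect by brightfield with dead larvae skipped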
Outline: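 Tropical 5D wild-type embryos, dechorionated with pronase at 4 hpf, were placed singly in wells at 6 hpf and statically exposed until 120 hpf at 28C, sealed and dark, with 0.64% (vol/vol) final DMSO; pectoral fin malformation scored present/absent.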

[15] = Tanguay_ZF_120hpf_SWIM_legacy: (Legacy) Oregon State University Tanguay Lab 120 Hour Post-fertilization zebrafish Assay for Swim Bladder Malformation (AID 2283654);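 also: swim bladder malformation in each larva scored yes or no under brightfield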
Outline: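 Dechorionated Tropical 5D wild-type embryos, placed singly from 6 hpf, were statically exposed at 28C to 120 hpf with 0.64% DMSO final; swim bladder malformation was scored present/absent by brightfield microscopy, gain of signal relative to DMSO controls.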

[16] = read-out: solute carrier (SLC22A6), SLC22A6 (gene 9356); assay: LTEA_HepaRG_SLC22A6: Life Technologies and Expression Analysis (LTEA) Assay for solute carrier (SLC22A6) using HepaRG (AID 2283653; active = hit-call score of the fitted dose curve at least 0.9, where 1 is the maximum; inactive = score below 0.9); details: mRNA level, 48 h; actives raise or lower the signal
Outline: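 Differentiated human HepaRG cells were exposed for 48 h in serum-free induction medium to eight concentrations (top 100 uM, half-log steps, 0.5% DMSO), in duplicate. SLC22A6 mRNA was quantified by qRT-PCR, normalised to ACTB, GAPDH and POLR2A, and fitted bidirectionally against DMSO.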

[17] = read-out: solute carrier (SLC10A1), SLC10A1 (gene 6554); assay: LTEA_HepaRG_SLC10A1: Life Technologies and Expression Analysis (LTEA) Assay for solute carrier (SLC10A1) using HepaRG (AID 2283657; active = hit-call score of the fitted dose curve at least 0.9, where 1 is the maximum; inactive = score below 0.9); details: mRNA level, 48 h; actives raise or lower the signal
Outline: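 Differentiated HepaRG cells were plated 48 h, then exposed in serum-free induction medium for 48 h to 8 concentrations (top 100 uM, half-log steps, 0.5% DMSO). SLC10A1 mRNA was quantified by qRT-PCR normalized to ACTB, GAPDH, POLR2A; bidirectional fit versus DMSO.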

[18] = read-out: matrix metalloproteinase-1 (MMP1), MMP1 (gene 4312); assay: LTEA_HepaRG_MMP1: Life Technologies and Expression Analysis (LTEA) Assay for matrix metalloproteinase-1 (MMP1) using HepaRG (AID 2283658; active = hit-call score of the fitted dose curve at least 0.9, where 1 is the maximum; inactive = score below 0.9); details: mRNA level, 48 h; actives raise or lower the signal
Outline: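 Differentiated HepaRG cells, plated 48 h then switched to serum-free induction medium, were exposed in duplicate for 48 h to eight half-log concentrations up to 100 uM in 0.5% DMSO; MMP1 mRNA measured by qRT-PCR, normalized to ACTB, GAPDH, POLR2A.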

[19] = read-out: Cytochrome P450 (CYP24A1_1), CYP24A1 (gene 1591); assay: LTEA_HepaRG_CYP24A1_1: Life Technologies and Expression Analysis (LTEA) Assay for Cytochrome P450 (CYP24A1_1) using HepaRG (AID 2283671; active = hit-call score of the fitted dose curve at least 0.9, where 1 is the maximum; inactive = score below 0.9); details: mRNA level, 48 h; actives raise or lower the signal
Outline: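 HepaRG, 48 h exposure, 8-pt half-log series from 100 uM in 0.5% DMSO, duplicates. Readout: TaqMan qRT-PCR of CYP24A1 mRNA, housekeeping-normalized (ACTB/GAPDH/POLR2A). Bidirectional curve fit vs DMSO baseline.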

Measured: AC50

c1ccc(NNc2ccccc2)cc1
active: [11] 19.1 µM
not listed: [13] | [14] | [15] | [16] | [17] | [18] | [19]
inactive: all other assays above

CCNS(=O)(=O)C(F)(F)C(F)(F)C(F)(F)C(F)(F)C(F)(F)C(F)(F)C(F)(F)C(F)(F)F
inactive: [7] | [9]
active: [13] 41.5 µM | [2] 53.8 µM | [3] 45.5 µM | [4] 9.56 µM | [14] 48.4 µM | [6] 46.8 µM | [12] 17 µM

CCC12COCN1COC2
inactive: [13] | [4] | [14] | [5] | [6] | [7] | [8] | [9] | [12]

Nc1ccc(Cc2ccc(N)cc2)cc1
active: [10] 0.0776 µM
inactive: [13] | [2] | [4] | [14] | [5] | [6] | [9] | [11] | [12]

CC(C)(C)C(O)(CCc1ccc(Cl)cc1)Cn1cncn1 (configuration not stated)
inactive: [2] | [3] | [4] | [5] | [6] | [9] | [12]

CC(C)(C)OOC(C)(C)CCC(C)(C)OOC(C)(C)C
inactive: [13] | [2] | [3] | [14] | [5] | [6] | [7] | [8] | [9] | [12]

c1ccc2c(c1)-c1cccc3cccc-2c13
inactive: [3] | [14] | [5] | [6] | [7] | [8] | [9] | [12]

O=C(N[C@H](c1ccccc1)[C@@H]1CN2CCC1CC2)c1c(Cl)ccc(C(F)(F)F)c1Cl
inactive: [1] | [2] | [3] | [14] | [6]
active: [12] 0.968 µM

CCCCCCCCn1sccc1=O
not listed: [1] | [4] | [10] | [11] | [16] | [17] | [18] | [19]
inactive: all other assays above

Oc1ccccc1Cl
inactive: [1] | [3] | [5] | [6] | [7] | [8] | [10] | [11]

O=C1CCCO1
inactive: [13] | [2] | [4] | [14] | [5] | [6] | [7] | [15] | [8] | [12]

Brc1ccc(Oc2ccccc2)cc1
inactive: [13] | [3] | [4] | [14] | [5] | [6] | [7] | [8] | [9] | [12]

O=[N+]([O-])C(Br)(CO)CO
not listed: [2] | [7] | [8] | [10] | [11] | [13] | [15]
inactive: all other assays above

OCCOCCO
inactive: [13] | [2] | [4] | [14] | [5] | [6] | [15] | [8] | [9] | [12]

Cc1ccc(N)c(N)c1
active: [10] 1.68 µM
not listed: [1] | [13] | [16] | [17] | [18] | [19]
inactive: all other assays above

Nc1cc(Cl)cc(C(=O)O)c1Cl
active: [10] 24.2 µM
not listed: [1] | [3] | [15] | [16] | [17] | [18] | [19]
inactive: all other assays above

CCCCCCCCOC(=O)c1ccc(C(=O)OCCCCCCCC)c(C(=O)OCCCCCCCC)c1
inactive: [2] | [3] | [4] | [14] | [5] | [6] | [7] | [8] | [9] | [12]

O=[N+]([O-])c1ccc(Oc2ccc(Cl)cc2Cl)cc1
inactive: [2] | [3] | [4] | [14] | [5] | [8] | [12]

c1ccc(N=Nc2ccccc2)cc1
inactive: [13] | [2] | [3] | [14] | [5] | [9]

CN(C)[C@@H]1C(=O)C(C(N)=O)=C(O)[C@@]2(O)C(=O)C3=C(O)c4c(O)cccc4[C@@](C)(O)[C@H]3C[C@@H]12
active: [10] 10.7 µM
not listed: [1] | [3] | [15] | [16] | [17] | [18] | [19]
inactive: all other assays above

CCCCCOC(=O)c1ccccc1C(=O)OCCCCC
not listed: [1] | [5] | [10] | [11] | [16] | [17] | [18] | [19]
inactive: all other assays above

CCN(CC)CCO
not listed: [1] | [3] | [10] | [11] | [13] | [15]
inactive: all other assays above

OCCCBr
inactive: [13] | [2] | [3] | [4] | [14] | [5] | [15] | [8] | [9] | [12]

C[N+](C)(C)CC1CO1 (configuration not stated)
inactive: [13] | [2] | [3] | [4] | [5] | [6] | [15] | [8] | [9] | [12]

Cc1cc(N=Nc2ccccc2C)ccc1N
active: [2] 55.7 µM | [8] 48.2 µM | [10] 9.17 µM | [11] 18.9 µM | [12] 29.8 µM
inactive: [13] | [3] | [14] | [6] | [7] | [9]
